The nature of assay [1]: qHTS for Inhibitors of the Functional Ribonucleoprotein Complex (vRNP) of Lassa (LASV) Arenavirus: LASV Primary Screen - GLuc reporter signal (AID 1347082; calls by dose curve; tested in HEK293 reporter line; further: nearly all actives have a fitted effect of over 60% in size).
Assay [2] is described as follows: qHTS for Inhibitors of the Functional Ribonucleoprotein Complex (vRNP) of Lassa (LASV) Arenavirus: Viability assay - alamar blue signal for LASV Primary Screen (AID 1347083; calls by dose curve; tested in HEK293 reporter line; further: nearly all actives have a fitted effect of over 80% in size).
Assay [3] in a line: qHTS for Inhibitors of the Functional Ribonucleoprotein Complex (vRNP) of Lymphocytic Choriomeningitis Arenaviruses (LCMV): Viability assay - alamar blue signal for LCMV Primary Screen (AID 1347085; calls by dose curve; tested in HEK293 reporter line; further: nearly all actives have a fitted effect of over 80% in size).
In assay [4] the target is Nucleoprotein (Lymphocytic choriomeningitis virus (strain Armstrong)) (UniProt P09992). Kind of assay: qHTS for Inhibitors of the Functional Ribonucleoprotein Complex (vRNP) of Lymphocytic Choriomeningitis Arenaviruses (LCMV): LCMV Primary Screen - GLuc reporter signal (AID 1347086). Further: nearly all actives have a fitted effect of over 70% in size.

Potency data for eight molecules are collected here from PubChem BioAssay (NCATS).

Results filed as inconclusive are left out. Calls of active or inactive are those of the source. Unless noted, the call rests on the fitted dose curve.
Potency means the concentration at half of the fitted maximal effect.

Chain of Nucleoprotein (Lymphocytic choriomeningitis virus (strain Armstrong)) (P09992 whole entry, looked up): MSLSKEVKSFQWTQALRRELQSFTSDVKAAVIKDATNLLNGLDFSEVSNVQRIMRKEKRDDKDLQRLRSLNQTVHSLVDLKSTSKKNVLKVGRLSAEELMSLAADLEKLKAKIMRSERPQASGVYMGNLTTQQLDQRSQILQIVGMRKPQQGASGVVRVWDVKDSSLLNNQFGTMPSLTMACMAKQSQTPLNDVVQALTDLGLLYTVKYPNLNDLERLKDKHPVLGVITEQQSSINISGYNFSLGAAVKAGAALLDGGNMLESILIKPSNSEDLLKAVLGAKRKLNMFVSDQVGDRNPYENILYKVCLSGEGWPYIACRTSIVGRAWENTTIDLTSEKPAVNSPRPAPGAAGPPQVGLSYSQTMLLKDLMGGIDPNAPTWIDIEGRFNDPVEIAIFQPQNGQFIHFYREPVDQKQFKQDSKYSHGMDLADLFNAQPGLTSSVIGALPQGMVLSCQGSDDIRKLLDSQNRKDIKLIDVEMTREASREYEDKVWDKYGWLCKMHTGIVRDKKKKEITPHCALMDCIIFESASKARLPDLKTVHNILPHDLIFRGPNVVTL

As to `COc1cc(S(N)(=O)=O)cc(C(=O)O)c1OC`, the Potency entry in assay [1], in assay [2], in assay [3] and in assay [4] was “inactive” in each case.

For the molecule `CCCOC(=O)c1ccc(O)cc1`, the Potency result in assay [1], in assay [2], in assay [3] and in assay [4] was “inactive” in each case.

`CCCCc1ccc(NS(=O)(=O)c2ccc(C)c(C(=O)N3CCN(c4cccc(C)c4C)CC3)c2)cc1`: the Potency entry in assay [1], in assay [2], in assay [3] and in assay [4] was “inactive” each time.

For `CCN1CCc2nc(N)oc2CC1`, the Potency result in assay [1], in assay [2], in assay [3] and in assay [4] was “inactive” throughout.

For `CCOC(=O)[C@@H](N)CCC(=O)N[C@@H](CSCc1ccccc1)C(=O)N[C@@H](C(=O)OCC)c1ccccc1`, the Potency result in assay [1], in assay [2], in assay [3] and in assay [4] was “inactive” each time.

In the case of `O=C(O)Cc1ccccc1Oc1ccc(Cl)cc1Cl`, the Potency result in assay [1], in assay [2], in assay [3] and in assay [4] was “inactive” each time.

As to `Nc1nnnn1-c1ccccc1`, the Potency result in assay [1], in assay [2], in assay [3] and in assay [4] was “inactive” throughout.

For `COCCn1c2c([n+](Cc3cnccn3)c1C)C(=O)c1ccccc1C2=O`, the Potency in assay [1] was 109 nM (active); in assay [2] it was 109 nM (active); in assay [3] it was 96.8 nM (active); in assay [4], 68.5 nM (active).
